# Columns and labels:
# [1] = target: Sphingosine kinase 1 (Homo sapiens) (UniProt Q9NYA1); settings: at 1 µM;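 note: mean SPHK1 inhibition value reported from the GSK PKIS kinase panel screen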
# [2] = target: T1, Sphingosine kinase 2 (Homo sapiens) (UniProt Q9NRA0); settings: at 0.1 µM
# T1 sequence (whole entry): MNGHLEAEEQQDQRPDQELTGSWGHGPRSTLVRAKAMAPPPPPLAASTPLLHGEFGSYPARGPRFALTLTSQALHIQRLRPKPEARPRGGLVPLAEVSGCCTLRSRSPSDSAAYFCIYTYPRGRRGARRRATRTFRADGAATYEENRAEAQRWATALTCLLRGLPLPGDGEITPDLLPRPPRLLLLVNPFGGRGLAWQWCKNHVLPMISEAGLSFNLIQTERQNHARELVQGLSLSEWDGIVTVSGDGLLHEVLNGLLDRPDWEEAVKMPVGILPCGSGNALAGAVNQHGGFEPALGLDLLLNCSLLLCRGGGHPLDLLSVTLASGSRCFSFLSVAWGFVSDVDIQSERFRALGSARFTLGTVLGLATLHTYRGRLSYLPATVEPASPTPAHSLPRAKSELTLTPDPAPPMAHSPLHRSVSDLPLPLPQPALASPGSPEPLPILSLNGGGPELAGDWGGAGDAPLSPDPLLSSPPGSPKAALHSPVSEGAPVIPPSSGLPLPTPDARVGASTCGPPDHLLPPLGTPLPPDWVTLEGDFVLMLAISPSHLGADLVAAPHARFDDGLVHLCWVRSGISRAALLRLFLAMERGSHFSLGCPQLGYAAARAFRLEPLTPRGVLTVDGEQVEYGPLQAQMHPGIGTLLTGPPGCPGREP
# [3] = target: T1, Sphingosine kinase 2 (Homo sapiens); settings: at 1 µM
# [4] = target: Casein kinase II subunit alpha (Homo sapiens) (UniProt P68400); settings: at 0.1 µM
# Sequence of Casein kinase II subunit alpha (Homo sapiens) (P68400 whole entry, looked up): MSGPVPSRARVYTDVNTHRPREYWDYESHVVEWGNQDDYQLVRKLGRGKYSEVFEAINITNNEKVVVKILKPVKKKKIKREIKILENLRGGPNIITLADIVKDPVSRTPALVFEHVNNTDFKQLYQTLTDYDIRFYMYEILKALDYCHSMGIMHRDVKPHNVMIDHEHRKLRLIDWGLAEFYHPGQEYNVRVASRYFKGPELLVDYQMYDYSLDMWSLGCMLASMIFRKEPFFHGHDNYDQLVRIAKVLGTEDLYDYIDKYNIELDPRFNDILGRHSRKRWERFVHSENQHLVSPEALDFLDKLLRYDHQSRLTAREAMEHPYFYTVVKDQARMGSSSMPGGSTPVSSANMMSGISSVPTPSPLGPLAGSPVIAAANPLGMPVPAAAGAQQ
# [5] = target: Casein kinase II subunit alpha (Homo sapiens) (UniProt P68400); settings: at 1 µM
# [6] = target: T2, Inhibitor of nuclear factor kappa-B kinase subunit alpha (Homo sapiens) (UniProt O15111); settings: at 0.1 µM
# T2 sequence (whole entry): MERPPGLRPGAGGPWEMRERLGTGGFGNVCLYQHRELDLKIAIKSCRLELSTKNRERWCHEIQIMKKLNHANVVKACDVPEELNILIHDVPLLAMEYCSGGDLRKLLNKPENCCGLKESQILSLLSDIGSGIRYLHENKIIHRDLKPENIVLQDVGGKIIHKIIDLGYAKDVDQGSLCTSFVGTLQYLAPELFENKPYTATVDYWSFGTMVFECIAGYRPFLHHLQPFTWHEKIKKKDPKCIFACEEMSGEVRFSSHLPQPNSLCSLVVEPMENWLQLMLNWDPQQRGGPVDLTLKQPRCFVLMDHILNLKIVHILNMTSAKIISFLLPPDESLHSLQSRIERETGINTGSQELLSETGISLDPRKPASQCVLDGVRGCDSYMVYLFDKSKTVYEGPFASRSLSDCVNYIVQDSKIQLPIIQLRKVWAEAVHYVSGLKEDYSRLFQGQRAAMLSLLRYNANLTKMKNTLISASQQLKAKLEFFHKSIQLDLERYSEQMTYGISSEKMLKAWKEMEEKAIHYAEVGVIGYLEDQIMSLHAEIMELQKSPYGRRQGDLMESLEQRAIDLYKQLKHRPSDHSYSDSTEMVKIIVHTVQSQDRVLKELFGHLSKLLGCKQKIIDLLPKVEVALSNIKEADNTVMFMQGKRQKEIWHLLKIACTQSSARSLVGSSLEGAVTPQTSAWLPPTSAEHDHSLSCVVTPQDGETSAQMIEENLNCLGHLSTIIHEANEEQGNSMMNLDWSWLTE
# [7] = target: T2, Inhibitor of nuclear factor kappa-B kinase subunit alpha (Homo sapiens); settings: at 1 µM
# [8] = target: T3, Inhibitor of nuclear factor kappa-B kinase subunit beta (Homo sapiens) (UniProt O14920); settings: at 0.1 µM
# T3 sequence (whole entry): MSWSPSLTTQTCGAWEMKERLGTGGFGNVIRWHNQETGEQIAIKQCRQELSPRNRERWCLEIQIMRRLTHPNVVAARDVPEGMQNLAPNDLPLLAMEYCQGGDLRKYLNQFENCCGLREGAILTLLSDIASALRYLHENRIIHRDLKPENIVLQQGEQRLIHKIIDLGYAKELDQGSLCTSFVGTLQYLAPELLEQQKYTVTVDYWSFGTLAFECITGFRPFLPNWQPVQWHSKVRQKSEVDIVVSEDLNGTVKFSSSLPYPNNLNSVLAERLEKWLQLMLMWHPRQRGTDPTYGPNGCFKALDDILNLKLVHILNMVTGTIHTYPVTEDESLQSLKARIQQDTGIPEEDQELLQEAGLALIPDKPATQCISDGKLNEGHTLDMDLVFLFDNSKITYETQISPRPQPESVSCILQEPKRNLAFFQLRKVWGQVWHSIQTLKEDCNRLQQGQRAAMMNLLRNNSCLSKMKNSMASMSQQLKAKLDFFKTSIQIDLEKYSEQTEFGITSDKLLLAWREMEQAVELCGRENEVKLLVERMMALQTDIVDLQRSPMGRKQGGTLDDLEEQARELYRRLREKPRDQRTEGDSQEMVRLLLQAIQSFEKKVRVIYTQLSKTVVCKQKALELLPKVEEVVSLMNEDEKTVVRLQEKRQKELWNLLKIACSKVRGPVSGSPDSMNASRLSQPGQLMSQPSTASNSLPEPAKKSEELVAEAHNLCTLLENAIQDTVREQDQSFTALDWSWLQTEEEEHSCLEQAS
# [9] = target: T3, Inhibitor of nuclear factor kappa-B kinase subunit beta (Homo sapiens); settings: at 1 µM
# [10] = target: T4, Inhibitor of nuclear factor kappa-B kinase subunit epsilon (Homo sapiens) (UniProt Q14164); settings: at 0.1 µM;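 note: mean inhibition of IKKε reported, from the GSK PKIS dataset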
# T4 sequence (whole entry): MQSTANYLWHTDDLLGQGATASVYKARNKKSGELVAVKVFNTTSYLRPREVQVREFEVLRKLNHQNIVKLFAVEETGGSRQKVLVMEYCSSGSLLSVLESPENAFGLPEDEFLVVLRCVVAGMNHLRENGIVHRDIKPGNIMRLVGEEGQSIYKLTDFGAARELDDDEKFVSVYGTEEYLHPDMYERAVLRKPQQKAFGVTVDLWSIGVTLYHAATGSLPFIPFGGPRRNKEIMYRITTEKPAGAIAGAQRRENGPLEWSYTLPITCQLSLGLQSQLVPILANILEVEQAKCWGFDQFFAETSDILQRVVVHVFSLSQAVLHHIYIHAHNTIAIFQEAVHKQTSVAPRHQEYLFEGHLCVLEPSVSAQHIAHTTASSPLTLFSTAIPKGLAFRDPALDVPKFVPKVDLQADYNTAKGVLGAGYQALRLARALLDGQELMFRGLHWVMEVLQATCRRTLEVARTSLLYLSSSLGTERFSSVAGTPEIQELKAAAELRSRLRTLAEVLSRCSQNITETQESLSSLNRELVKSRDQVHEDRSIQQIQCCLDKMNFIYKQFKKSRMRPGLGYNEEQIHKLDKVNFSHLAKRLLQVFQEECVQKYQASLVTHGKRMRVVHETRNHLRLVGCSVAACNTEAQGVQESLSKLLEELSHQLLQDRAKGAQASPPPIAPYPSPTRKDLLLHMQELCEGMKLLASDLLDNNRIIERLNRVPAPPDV
# Sequence of Sphingosine kinase 1 (Homo sapiens) (Q9NYA1 whole entry): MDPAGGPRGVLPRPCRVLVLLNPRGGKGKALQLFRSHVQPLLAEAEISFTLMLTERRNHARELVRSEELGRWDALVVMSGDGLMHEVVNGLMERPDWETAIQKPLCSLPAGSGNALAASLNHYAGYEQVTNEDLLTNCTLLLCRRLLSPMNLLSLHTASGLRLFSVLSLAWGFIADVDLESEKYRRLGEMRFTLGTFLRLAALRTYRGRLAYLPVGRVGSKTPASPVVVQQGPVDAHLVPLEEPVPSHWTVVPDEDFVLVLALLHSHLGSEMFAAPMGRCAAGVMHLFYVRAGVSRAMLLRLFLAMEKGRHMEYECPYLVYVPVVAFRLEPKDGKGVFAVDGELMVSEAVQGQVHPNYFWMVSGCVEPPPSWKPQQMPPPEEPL
smiles,measurement,setting,value
COc1cc(Nc2ncc(-c3ccccc3)o2)cc(OC)c1OC,inhibition,[1],0.49%
same,inhibition,[2],1.41%
same,inhibition,[3],-0.15%
same,inhibition,[4],0.33%
same,inhibition,[5],4.02%
same,inhibition,[6],2.97%
same,inhibition,[7],4.62%
same,inhibition,[8],0.7%
same,inhibition,[9],4.06%
same,inhibition,[10],0.76%
